# Data taken from the supplement of paper PMC6555819.
# Assays:
# Test in all cases: PBM binding z-score (relative to random genomic background probes); higher = stronger binding; sequences stand for … in GC…GCGATTGACAGCGTAGAATGAAGG
# [1] = system: FXR:RXRa (NR concentration 270 nM, RXRa partner concentration 90 nM)
# How it was run: (§1)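 For binding z-scores, the reference was random background probes on custom Agilent 4×180K protein-binding microarrays. These arrays were incubated 1 h with ligand-free nuclear receptor dimers in PBS pH 7.4, 2% milk, 0.02% Triton X-100, 1 mM DTT, 0.2 mg/mL BSA and 0.4 mg/ml salmon testes DNA. Fluorescence was scanned after antibody detection of each partner (one per run) and regression-normalized.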
# [2] = system: LXRa:RXRa (NR concentration 270 nM, RXRa partner concentration 90 nM)
# How it was run: as §1
# [3] = system: LXRa homodimer (NR concentration 270 nM)
# How it was run: as §1
# [4] = system: LXRb:RXRa (NR concentration 270 nM, RXRa partner concentration 90 nM)
# How it was run: as §1
# [5] = system: LXRb homodimer (NR concentration 270 nM)
# How it was run: as §1
# [6] = system: PPARa:RXRa (NR concentration 270 nM, RXRa partner concentration 90 nM)
# How it was run: as §1
# [7] = system: PPARg:RXRa (NR concentration 180 nM, RXRa partner concentration 90 nM)
# How it was run: as §1
# [8] = system: PPARg:RXRa 270nM:90nM, anti-RXR (NR concentration 270 nM, RXRa partner concentration 90 nM)
# How it was run: as §1
# [9] = system: PPARg:RXRa 30nM:10nM, anti-RXR (NR concentration 30 nM, RXRa partner concentration 10 nM)
# How it was run: as §1
# [10] = system: PPARg:RXRa 90nM:30nM, anti-RXR (NR concentration 90 nM, RXRa partner concentration 30 nM)
# How it was run: as §1
# [11] = system: PPARg:RXRa DBDmut IVT, anti-RXR (DBD mutation: RXRa K156A/R161A, NR concentration 270 nM, RXRa partner concentration 90 nM)
# How it was run: as §1
# [12] = system: PPARg:RXRa IVT, anti-PPARg (NR concentration 270 nM, RXRa partner concentration 90 nM)
# How it was run: as §1
# [13] = system: PPARg DBDmut:RXRa IVT, anti-PPARg (DBD mutation: PPARg1 K132A/R137A, NR concentration 270 nM, RXRa partner concentration 90 nM)
# How it was run: as §1
# [14] = system: PPARg DBDmut IVT, anti-PPARg (DBD mutation: PPARg1 K132A/R137A, NR concentration 270 nM)
# How it was run: as §1
# [15] = system: PPARg homodimer (NR concentration 180 nM)
# How it was run: as §1
# [16] = system: PXR:RXRa (NR concentration 270 nM, RXRa partner concentration 90 nM)
# How it was run: as §1
# [17] = system: PXR homodimer (NR concentration 270 nM)
# How it was run: as §1
# [18] = system: RARa:RXR (NR concentration 270 nM, RXRa partner concentration 90 nM)
# How it was run: as §1
# [19] = system: RARa homodimer (NR concentration 270 nM)
# How it was run: as §1
# [20] = system: RARb:RXRa (NR concentration 270 nM, RXRa partner concentration 90 nM)
# How it was run: as §1
Sequence,PBM binding z-score [1],PBM binding z-score [2],PBM binding z-score [3],PBM binding z-score [4],PBM binding z-score [5],PBM binding z-score [6],PBM binding z-score [7],PBM binding z-score [8],PBM binding z-score [9],PBM binding z-score [10],PBM binding z-score [11],PBM binding z-score [12],PBM binding z-score [13],PBM binding z-score [14],PBM binding z-score [15],PBM binding z-score [16],PBM binding z-score [17],PBM binding z-score [18],PBM binding z-score [19],PBM binding z-score [20]
TGAATGAGGTTAAAGATCATGGAACGTGGCGTCG,3.15,2.8,-0.213,1.93,-0.192,4.81,6.66,6.58,4.73,6.88,1.79,3.19,0.0999,-0.204,0.9,2.49,0.119,3.73,0.174,2.04
ATATGTAGGTTATCGAGTCATTCAGTTTGCGCAT,0.672,1.1,0.419,1.04,0.701,3.37,4.61,4.14,2,3.27,6.65,6.84,3.25,2.73,1.91,0.622,0.241,0.687,1,0.872
GCTCGGAGGACAAGGTAAGAGCTTTGTCCGTAGA,-0.326,-0.633,-0.985,-0.8,-1.57,-0.331,-0.742,-0.267,-0.952,-0.841,-0.716,-0.298,-1.26,-1.29,-1.16,-0.574,-1.14,-0.493,-1.14,0.88
CCTCGGAGGACAGAAGGTCAGAGCGGTCCGCTTT,1.42,1.8,0.0694,0.843,-0.863,1.78,-0.185,0.642,-0.618,0.0661,0.0292,-0.0958,-1.49,-1.9,1.2,1.91,-0.289,1.91,0.122,3.18
ACTTACGGGTCAACGAGGTTATACCACGCGTATA,6.87,5.39,1.14,4.59,0.838,5.83,5.59,5.57,1.82,4.26,3.73,3.99,1.8,1.74,2.9,5.43,4.36,5.72,1.26,4.34
TCTGCTAGGGCAGTTGGTCAGCTAACGAGCTGCC,-0.253,-0.634,-0.708,-0.857,-0.624,-0.359,-0.953,0.135,0.729,0.414,1.38,0.996,-0.206,-0.384,-0.702,-0.671,-0.958,-0.138,-1.3,1.14
CCAGACAGGTGAAAGGTAACTTAGTCTGGTACGC,0.545,0.539,-0.368,0.935,-0.486,3.31,5.21,5.6,3.58,5.77,2.21,2.75,0.0771,-0.396,0.712,0.936,-0.035,1.59,0.346,1.15
ATCGAAAGGTCGTGAGGTCAGTATACAGAAAGGC,6.58,5.12,1.48,4.57,1.04,5.7,5.27,5.25,2.05,3.65,0.335,2.89,1.16,0.766,3.48,5.08,0.97,5.65,1.02,5.02
ATCTCTAGGTAAGATTCAGTTCAGTGAAGAACGC,0.354,0.48,0.604,0.249,0.778,0.179,-0.128,0.299,0.045,0.492,0.989,0.954,0.543,0.745,0.75,0.994,1.17,0.657,1.15,0.123
ATCTCTAGGTAAAACTCAGTTCAGTGAAGAACGC,0.591,0.776,0.947,0.542,1.02,0.518,0.101,0.473,0.403,0.618,2.63,1.95,0.847,0.779,1.22,1.7,1.99,0.609,1.49,0.514
GCTTGTAGATGAAGGTTAAGAAAGACTAAGCTAA,-0.515,0.357,-0.563,-0.0135,-0.789,0.816,0.15,0.943,-0.144,0.254,0.000874,0.405,0.135,-0.0594,-0.126,0.0589,-0.403,0.444,-0.213,0.535
CCTCAAAGTTCAACTAAGGTAACGTAAAGCACGC,6.89,6.33,4.64,4.52,2.85,5.12,3.17,4.09,1.44,2.86,0.946,0.996,1.12,0.201,4.29,5.71,4.04,4.47,3.41,5.33
GAGACAGGGTCAGCTAGAGGCCAGAGTATGGAAA,4.45,2.53,-0.421,2.21,-1.18,4.46,2.91,2.82,0.35,1.21,0.507,1.1,-0.524,-0.747,3.57,3.34,0.373,4.73,0.0826,4.09
TCTTGTAGATCAGCAGGTCAAGAAAGCTGGCCAA,1.17,1.55,0.209,1.59,-0.222,2.5,0.457,2.37,2.48,2.59,1.57,1.61,-0.677,-0.699,0.129,1.6,-0.4,2.18,-0.58,2.01
TCTGCTAGGTCAGTTGGTCGGCTAACGAGCTGCC,0.77,0.605,-0.503,0.189,0.554,1.17,-0.329,1.54,1.35,1.7,2.4,2.52,-0.323,0.245,-0.547,-0.0242,-0.996,0.254,-0.776,3.2
TCTTGTAGATCAAAGGTTACGAAAGCCGAAGCCT,2.01,2.2,0.222,2.27,-0.174,4.71,8.72,8.23,7.86,8.98,2.12,3.96,0.521,0.147,1.11,2.41,-0.449,3.28,-0.123,2.14
CCTCGGAGGACAACAGGACGTCAGAGCTGCCAGA,0.0455,-0.556,-0.533,-0.881,-0.769,-0.616,0.187,-1.2,-0.952,-1.19,-0.431,-0.589,-0.661,-1.48,-0.0308,-0.587,-0.482,-0.32,-0.489,0.92
ACTATTAGTTGGCTTAGGGCAACCGATACGACGC,0.0688,-0.0139,0.0233,-0.136,0.573,-0.171,0.739,-0.00108,0.0765,0.0615,0.277,0.0103,0.854,1.29,0.354,-0.139,0.29,0.151,0.786,0.506
ACTAGTTGGTCTGCTGAGGTCACACACAATTCGG,2.8,2.9,1.91,3.28,0.53,3.39,1.35,1.95,0.572,1.35,0.557,1.95,0.686,1.46,2.32,4.42,1.43,3.73,0.842,3.2
CAAACTAGGTCACCGGAAGATCAAAGTCCGCATG,4.71,3.6,0.641,2.62,0.598,5.66,9.41,7.49,5.48,7.48,8.57,9.02,7.41,5.5,6.16,2.27,0.35,3.33,1.83,4.28
CAGACTAGGTCACGAAAGGTCAAAGTCGAATGAC,7.54,8.31,7.86,7.34,2.45,6.6,9.66,7.89,5.88,7.73,7.63,8.03,2.48,2.21,6.4,6.89,2.84,7.62,4.19,5.6
TCGAGTAGGTTAGGCGCATTCAGAATGGCGTCGA,-0.434,-0.29,-0.682,-0.547,-1.16,0.216,-0.326,0.786,0.835,0.489,1.8,0.832,-1.24,-1.21,-1.2,-0.58,-0.715,-0.497,-1.02,0.105
CCTAGCAGGCCAATCTGGGTCACGCAAGGCTTGA,1.04,1.43,-0.342,0.849,-1.08,3.34,3.18,3.08,0.775,2.35,4.65,5.54,0.23,-0.484,0.454,1.48,-0.572,2.17,-0.583,1.92
TCAGACAGGTGAAGGTAACTCGGGTACGCAGTCG,1.07,2.93,0.00206,1.44,-0.167,1.46,0.656,2.33,3.89,3.22,2.75,1.56,-0.468,-0.323,0.71,0.846,0.151,0.795,0.419,1.46
CCTAGCTGGTCAAGGTCACACACGCTATAGGTAC,4.92,3.91,1.74,3.43,0.392,4.23,2.76,3.05,0.699,1.94,1.88,2.8,0.834,0.076,3.15,4.03,1.43,4.64,2.61,3.99
GCTGCTAGGTCATCTGATGGTCAGCTAAAGCTCG,3.98,3.02,0.182,2.03,0.0879,3.39,1.96,2.82,0.263,1.59,3.87,3.44,-0.368,-0.142,0.777,1.71,-0.679,2.64,-0.43,4.07
AGTCAAAGTTCACTAGGTAACGGAAGATTCAGCT,4.46,5.19,2.4,3.15,1.03,4.82,6.78,6.56,3.1,5.71,2.88,4.85,0.928,0.734,2.34,4.05,2.12,3.09,1.02,4.71
CCGACTGGGGCAAGGTTTCCATAACGCACAGCCA,-0.141,-0.322,-0.44,-0.321,-0.889,0.606,2.28,2.75,0.608,1.97,2.98,3.2,-0.0108,-1.24,0.216,-0.725,-0.351,-0.351,-0.575,0.592
